Compounds without any hit were thinned out: in the full panel of roughly 79,000, 15% have a hit. Values without a mark were called inactive. Active and inactive are the calls of the source. No stated cut-off is given here; in the data, active means growth inhibition above about 70%; inactive means the rest.
Test: NCI Yeast Anticancer Drug Screen. Data for the cln2 rad14 strain (AID 165);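 further: 0% = growth equal to vehicle treated cultures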
Conditions: S. cerevisiae cln2 rad14 strain, active compounds read high
Experimental: Growth inhibition of yeast strains with defined genetic alterations is measured as a screen for potential anti-cancer activity. Selected strains with alterations in DNA damage repair or cell cycle control were exposed to compounds and growth inhibition was measured relative to vehicle treated controls. The strain used in this assay is cln2 rad14

[1] = at 5.0 µM (retest, dose inferred, filed as 0.5)
[2] = at 50.0 µM (retest, dose inferred, filed as 5.0)

Row | Structure (SMILES) | growth inhibition [1] | growth inhibition [2] | growth inhibition (at 50.0 µM)
1 | CC(C)CCC[C@@H](C)[C@H]1CC[C@H]2[C@@H]3CC[C@H]4C[C@H](NCCCl)CC[C@]4(C)[C@H]3CC[C@]12C | 28% | 7% | 51%
2 | CC[C@]1(O)CC(OC2CC(N(C)C)C(O)C(C)O2)c2c(cc3c(c2O)C(=O)c2c(O)cccc2C3=O)[C@@H]1C(=O)OC (stereo partly specified) | 15% | 92% (active) | 90.4% (active)
3 | c1ccncc1 | 0% | -1% | –
4 | COc1cc(C=Nc2cc[c]([Hg][O]C(C)=O)cc2)ccc1O | -4% | 22% | 99.3% (active)
5 | O=P(O/C(=C\c1ccccc1)c1ccccc1)(c1ccccc1)c1ccccc1 | 8% | 97% (active) | 96.2% (active)
6 | CCCCC1C(=O)NC(=S)N(c2ccccc2)C1=O (stereo unspecified) | -2% | -7% | 34.2%
7 | C[As](C)SCCC(CCCCC(=O)O)S[As](C)C (stereo unspecified) | 5% | -52% | 37.4%
8 | Clc1ccc(CCN2CCOCC2)c(Cl)c1 | 31% | 30% | 58.5%
9 | CC12CCC(O)CC1=CCC1C2CCC2(C)C(NC(=O)C3CCCN3C(=O)CN(CCCl)CCCl)CCC12 (stereo unspecified) | -5% | 34% | 63.2%
10 | Cc1ccc(P(=O)(c2ccc(C)cc2)c2ccc(C)cc2)cc1.Cc1ccc(P(=O)(c2ccc(C)cc2)c2ccc(C)cc2)cc1.[Cl][Sn]([Cl])([Cl])[Cl] | 4% | 8% | 4.1%
11 | Br[C](Br)(Br)[Hg][c]1ccccc1 | 99% (active) | 98% (active) | 89.3% (active)
12 | O=C1C=C(CN(CCCl)CCCl)C(=O)C=C1CN(CCCl)CCCl | -3% | 8% | 7.6%
13 | O=C1C=CC(=O)C1(Br)Br | 11% | 99% (active) | 99.2% (active)
14 | CSCCl | 11% | 97% (active) | 88.8% (active)

Source: PubChem BioAssay (NCI)
